Out of some 220,000 compounds screened, about 8,200 (3.7%) were called active.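 How the source made its calls: active means compounds that reduced the stress-induced luciferase reporter signal by more than about 70% of percent inhibition (limit read from the data); inactive means the rest.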 The entries come from a sample that favours actives as a whole. Residues, ends and D or L forms follow the SMILES beside them. *: point of attachment. Bz = O=C(c1ccccc1)*

A short description of this experiment: blockers of ER-stress CHOP reporter expression – cell-based, unfolded protein response, luciferase reporter, primary screen (AID 2732).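 Further: 0% = tunicamycin plus vehicle and 100% = wells without tunicamycin.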 The settings on record: CHO-K1 CHOP-promoter luciferase, tunicamycin-induced, 15-18 h; at 10 µM; active compounds read high.
For `CCc1c(C)nc2c(-c3ccccc3)c(C)nn2c1Nc1ccc(NC(C)=O)cc1`, the inhibition was 17.3% (inactive). For `O=C(NCc1ccccc1)c1ccc(S(=O)(=O)Nc2cccc(C(F)(F)F)c2)cc1`, the inhibition is 26.6% (inactive). With `COC(=O)CNS(=O)(=O)c1ccc(OC)cc1`, the inhibition is 3.65% (inactive).

In the case of `CCOC(=O)C1C(c2ccc(OC)c(OC)c2)c2c([nH][nH]c2=O)CC1(C)O` (configuration not stated), the inhibition was 3.71% (inactive). Regarding `COC(=O)c1c(C(=O)OC)c2n(c1C)CCS2`, the inhibition is 14.2% (inactive). With `Cc1cccc(NC(=O)c2cccc(C(F)(F)F)c2)c1`, the inhibition is 2.04% (inactive).

For `COc1ccc(C)cc1NC(=O)C(OC(=O)c1cccc(S(=O)(=O)N(C)c2ccccc2)c1)c1ccccc1` (configuration not stated), the inhibition is -0.27% (inactive). Regarding `Cc1cccc(NC(=O)c2sc(-c3ccccc3)nc2-c2ccc([N+](=O)[O-])cc2)c1`, the inhibition was 31.6% (inactive). For `O=C(Nc1ccc(Cl)cn1)Nc1cccs1` the value was 38.9% (inactive); for `OCCCNc1nccc(-c2cc(Nc3cccc(Cl)c3)ncn2)n1`, 103% (active); for `CCCCCCCN=C(C)c1ccccc1O`, -7.28% (inactive).

On to `CCCSc1nc2c(c(=O)[nH]c(=O)n2C)n1CCc1ccccc1`, for which the inhibition was 19.8% (inactive).

With `CCN(CC)CCC(c1ccc2c(c1)OCO2)c1c(OC)cc(OC)c2c(-c3ccccc3)cc(=O)oc12` (configuration not stated), the inhibition was -37.9% (inactive).

In the case of `O=C(c1ccc(CSc2ccccc2)cc1)N1CCCCCC1`, the inhibition was 23.8% (inactive). For `CSC1=NC2(C)CCCCC2C12C=CC(=O)C=C2` (configuration not stated) the value was -8.01% (inactive). For `Cc1ccc(-c2nc3ccccc3[nH]c2=O)cc1` the value was -30.2% (inactive). For `CCCCNC(=O)CCn1c(=S)[nH]c2cc3c(cc2c1=O)OCO3` the value was 55% (inactive); for `CCOC(=O)c1sc(=S)n2c1[nH]c(=O)c1ccc(C(=O)OC)cc12`, 90.7% (active); for `COc1ccc(SC[C@H](Cc2ccccc2)N2CCN(CCc3ccccc3)CCC2=O)cc1`, 26.9% (inactive). `CCn1c(SCC(=O)Nc2ccc3c(c2)OCCO3)nc2c(c1=O)SC(C)C2` (configuration not stated): the inhibition was 3.73% (inactive). Take `COc1ccccc1-n1c(SCC(=O)O)nc2sc3c(c2c1=O)CCC3`: the inhibition was 8.81% (inactive). For `CC/C(=N\NC(=S)NC(C)C)c1ccc(OC(F)F)cc1` the value was 11.9% (inactive); for `CCCCCCc1cc2cc(-c3nnc(-c4ccccc4)o3)c(=O)oc2cc1O`, 95.9% (active); for `O=C(NC(Cc1ccccc1)C(=O)N1CCCC1C(=O)O)c1ccccc1` (stereo not drawn) (Bz-Phe-Pro-OH; configuration not given here), -0.39% (inactive). In the case of `CC(C)CCN1NC2(CCC(C)CC2)NC1=S` (configuration not stated), the inhibition is -10.5% (inactive). For `CC(c1ccco1)N(C(=O)Nc1ccccc1)C1CCCCC1` (configuration not stated), the inhibition was 36.4% (inactive). For `O=C(COC(=O)CCc1nc2ccccc2c(=O)[nH]1)Nc1ccc(N2CCOCC2)cc1` the value was 12.7% (inactive); for `O=C(Oc1ccc(-c2nc(-c3ccccn3)no2)cc1)c1ccccc1`, 83.7% (active); for `CCC(C)NC(=O)C1c2ccccc2Oc2ccccc21` (configuration not stated), -5.78% (inactive). For `CC(=O)c1ccc(NC(=O)C2CC(=O)Nc3nc4ccccc4n32)cc1` (configuration not stated) the value was -5.45% (inactive).

With `Cc1cc(C(=O)NNS(=O)(=O)c2ccccc2C(F)(F)F)nn1C(C)(C)C`, the inhibition was 14.2% (inactive). For `Cc1ccc(N2C(=O)CC(N3CCSCC3)C2=O)c(C)c1` (configuration not stated) the value was 19.1% (inactive). For `Cc1cccc(NC(=S)NC(=O)c2ccc(Br)o2)c1` the value was -36.1% (inactive). For `Cc1cc(C)cc(OCC(=O)Nc2nc3ccc([N+](=O)[O-])cc3s2)c1`, the inhibition is 89.4% (active). For `Cc1ccc(-c2nc(CS(=O)CC(=O)N3CCN(c4ncccn4)CC3)c(C)o2)cc1` (configuration not stated) the value was 44.5% (inactive).

`COc1ccc(/C=C/C(=O)Nc2ccc(C)cc2)cc1S(=O)(=O)N1CCOCC1`: the inhibition is -1.01% (inactive). For `CC(C)(C)NC(=O)/C(=C/c1cccnc1)NC(=O)c1ccco1` the value was 12.6% (inactive); for `Cc1ccc(OCC(=O)Nc2nnc(-c3ccco3)s2)cc1`, 82.2% (active). For `CCOC(=O)c1c(CC(C)C)csc1/N=C/C1=C(O)CCCC1=O` the value was 24.8% (inactive); for `CCOC(=O)c1cnc(-c2ccccc2)nc1Oc1ccc(C)cc1`, 16.8% (inactive). For `COc1ccc(CCN2C(=O)c3[nH]nc(-c4ccccc4O)c3C2c2ccc(C)cc2)cc1OC` (configuration not stated) the value was 75.2% (active). In the case of `CCC1=NN2C(=N)/C(=C/c3cc(C)n(-c4ccccc4)c3C)C(=O)N=C2S1`, the inhibition was -8.4% (inactive).

With `Cc1ccc(S(=O)(=O)N(C)C)cc1NC(=O)c1n[nH]c(=O)c2ccccc12`, the inhibition was 2.56% (inactive). For `NC(=O)c1ccc(NC(=O)COC(=O)c2ccc([N+](=O)[O-])cc2)cc1`, the inhibition was 4.31% (inactive).

On to `CCOc1ccc(S(=O)(=O)NCCSc2ccccc2)cc1`, for which the inhibition was 95.6% (active). For `CSc1ccc(S(=O)(=O)Nc2cccc(F)c2)cc1`, the inhibition was 74.6% (active). Turning to `CC(C)Cn1c(CN(Cc2ccccc2)Cc2ccccc2)nc2c1c(=O)n(C)c(=O)n2C`, the inhibition is 95% (active). For `Cc1c(C)c(C)c2[nH]c(=S)[nH]c2c1C` the value was 20.2% (inactive).

In the case of `CCc1nc(C)ccc1OCC(=O)N(CC)CC`, the inhibition was 18.9% (inactive).

Consider `O=C(Nc1cccc(-c2nc3ccccc3[nH]2)c1)c1ccc(C(=O)Nc2cccc(-c3nc4ccccc4[nH]3)c2)cc1`, for which the inhibition is -38.4% (inactive). As for `Cc1ccc2nc(Nc3ccccc3O)nc(-c3ccccc3)c2c1`, the inhibition was 85.7% (active). For `CCOC(=O)c1ccc(N2C(=O)CC(N3CCC(C(=O)OCC)CC3)C2=O)cc1` (configuration not stated), the inhibition was 1.79% (inactive).

In the case of `CCCCNC(=O)c1c[nH]c2ccc(S(=O)(=O)Nc3ccc(OCC)cc3)cc2c1=O`, the inhibition is 100% (active). Turning to `Cc1cc(C(=O)CSc2nc(N)cc(=O)[nH]2)c(C)n1Cc1ccco1`, the inhibition was 3.96% (inactive). For the compound `CC1(C)CC(N2CCN(C(c3ccccc3)c3ccccc3)CC2)=CC(=[N+]2CCCCC2)C1`, the inhibition was 65.3% (inactive). For the compound `COc1cccc(N2C(=O)CC(N3CCc4ccccc4C3)C2=O)c1` (configuration not stated), the inhibition was -8.87% (inactive). For `Cc1noc(C)c1COC(=O)COc1ccc(-c2ccccc2)cc1` the value was 10.1% (inactive); for `CS(=O)(=O)N(CC(=O)Nc1ccc(Cl)c(Cl)c1)C1CCCCC1`, 99.8% (active); for `O=C(COC(=O)c1ccccn1)Nc1cccc2ccccc12`, -19.7% (inactive).

With `Cc1nnc(NC(=O)CCCOc2ccccc2)s1`, the inhibition is 26.2% (inactive). As for `Cc1ccc(N2C(=O)CC(Nc3cccc4ccccc34)C2=O)cc1` (configuration not stated), the inhibition is 74.7% (active).

`C/C=C\C=C\C(=O)N1CC2(CC(c3cccc(NC(=O)/C(C)=C\C)c3)=NO2)C[C@H]1C(N)=O` (some centres not stated): the inhibition is -9.78% (inactive). With `C=CCN(C(=O)Nc1ccc2c(c1)nc(C)n2C)c1ccccc1`, the inhibition was -18.2% (inactive). In the case of `FC(F)(F)c1cc(-c2cccs2)nc(NCc2ccco2)n1`, the inhibition is 52.2% (inactive). For the compound `CCCCOC(=O)c1ccc(N2C(=O)CC(N3CCN(C/C=C/c4ccccc4)CC3)C2=O)cc1` (configuration not stated), the inhibition is 81.1% (active). `CC(=O)N1CCN(CC(=O)Nc2ccc(SC(F)F)cc2)CC1`: the inhibition is 16.9% (inactive). Turning to `COc1ccc(CNC(=O)CCC(=O)Nc2nnc(C(C)C)s2)cc1`, the inhibition is 11.9% (inactive). With `Cc1cc(NC(=O)CCC(=O)N(c2cccc(F)c2)C(C(=O)NC2CCCC2)c2ccncc2)no1` (configuration not stated), the inhibition is -6.58% (inactive). For `O=C(CCn1nnc2ccccc2c1=O)N[C@@H](Cc1c[nH]c2ccccc12)C(=O)O`, the inhibition was 5.85% (inactive). In the case of `CCn1c(SCC(=O)Nc2ccccc2F)nc2c(c1=O)SC(C)C2` (configuration not stated), the inhibition was -15.6% (inactive). For `O=C(Cn1nnc(N2CCCCC2)n1)c1ccc(Cl)c(Cl)c1` the value was 6.73% (inactive); for `COCCn1c(SCC(=O)Nc2cc(OC)ccc2OC)nc2c(c1=O)SC(C)C2` (configuration not stated), -5.89% (inactive). Regarding `CCc1nnc(NS(=O)(=O)c2ccc(N=Cc3c(C)[nH]n(-c4ccc(C)cc4)c3=O)cc2)s1`, the inhibition is -15.8% (inactive).

`Cc1cccc(Cn2c(N3CCN(c4ccccc4)CC3)nc3c2c(=O)n(C)c(=O)n3C)c1`: the inhibition was 40.4% (inactive). As for `Oc1c(Br)cccc1/C=N/Nc1c(F)c(F)c(F)c(F)c1F`, the inhibition was 89.8% (active). For `Oc1ccc(/C=N/Nc2nc(-c3ccccc3F)nc3ccccc23)c(O)c1` the value was 57.6% (inactive); for `COc1ccc(C(=O)N2CC3(C)CC2CC(C)(C)C3)cc1OC` (configuration not stated), -6.24% (inactive); for `Cc1ccc(NC(=S)NC(=O)/C=C/c2ccc(Cl)cc2)cc1`, 17.9% (inactive). For `O=C(NNS(=O)(=O)c1ccccc1C(F)(F)F)c1cc2ncc(C(F)(F)F)cc2s1` the value was -0.25% (inactive); for `COC(=O)c1ccc(NC(=O)Nc2ccc(C)cc2)cc1`, 26.6% (inactive). For `CC(C)c1ccc(N2CCN(C(=O)c3ccccc3NC(=O)/C=C(\C(=O)O)c3ccccc3)CC2)cc1` the value was 110% (active); for `CCC(=O)Nc1ccc2nc(C)n(Cc3ccccc3Cl)c(=O)c2c1`, -4.28% (inactive); for `Cc1ccc(N/C(N)=N/c2nc(C(F)(F)F)cc(C(F)(F)F)n2)cc1`, 92.5% (active).

For `Cc1ccc(S(=O)(=O)N(C)C)cc1NC(=O)COC(=O)c1c(C)noc1C`, the inhibition is 22.9% (inactive).

Regarding `CC1C(=O)NC(=O)C1c1ccccc1` (configuration not stated), the inhibition is 8.56% (inactive). For `Cc1cc(C(=O)CCl)c(C)n1CC1COc2ccccc2O1` (configuration not stated) the value was 106% (active). For `O=C(COc1cc(Cl)c(Cl)cc1Cl)NCCc1ccccn1` the value was -12.8% (inactive). For `Cc1ccc(C)c(SCc2nc3sc(C(=O)O)c(C)c3c(=O)[nH]2)c1` the value was 5.2% (inactive); for `COC(=O)c1c(C)oc(C)c1S(=O)(=O)NCc1ccc(Cl)cc1`, 30.1% (inactive); for `Cc1ccc(COc2ccc(C(=O)NN)cc2)cc1`, 0.74% (inactive). For the compound `COc1cccc(OC)c1CN(C)C(=O)c1cnccc1C(F)(F)F`, the inhibition is 16.4% (inactive).

On to `CC(=O)C1=C(C)NC2=C(C(=O)CC(C)(C)C2)C1C` (configuration not stated), for which the inhibition was 23.4% (inactive). For `O=C(COc1cc(Cl)c(Cl)cc1Cl)NC(=O)NC1CCCC1`, the inhibition is 91% (active).

On to `Cc1ccccc1-c1n[nH]c(=S)n1C`, for which the inhibition is -13.1% (inactive).

In the case of `O=S(=O)(c1ccc(Br)cc1)c1nc(-c2ccccc2)oc1NCc1cccnc1`, the inhibition was 72.4% (active). For `O=C(Nc1ccc(S(=O)(=O)Nc2nccs2)cc1)c1cccc(S(=O)(=O)N2CCOCC2)c1` the value was -32.6% (inactive); for `COc1ccccc1N1CCN(C(=O)c2ccc(S(=O)(=O)N3CCCCC3)cc2)CC1`, 10.2% (inactive); for `S=c1[nH]nc(-c2cccnc2)n1/N=C/C(Cl)=C\c1ccccc1`, -39.3% (inactive).

As for `c1ccc(-c2noc(-c3cccs3)n2)nc1`, the inhibition is 22.5% (inactive). For `COc1ccc(CN2C(=O)C(C)S/C2=N/N=C/c2ccco2)cc1` (configuration not stated) the value was 5.76% (inactive). For `Cc1ccc(C2(c3ccc(C)cc3)NC(=O)N(Cc3c(C)noc3C)C2=O)cc1` the value was 92.8% (active); for `COc1ccc(CN2CCOC2=O)cc1OC`, -5.21% (inactive).

Values taken from PubChem BioAssay AID2732 (Emory University Molecular Libraries Screening Center, 2010).
